Test results taken from PubChem BioAssay (EPA / NIEHS).
Results filed as inconclusive are left out. The source made the active and inactive calls. Rule for the calls, unless noted: active = hit-call score of the fitted dose curve at least 0.9, where 1 is the maximum; inconclusive = response in the unintended direction; inactive = score below 0.9.

What was measured:
PGR (gene 5241) [1] = target: PGR (gene 5241) (UniProt P06401); experiment: TOX21_PR_BLA_Followup_Antagonist_ratio: Tox21 HEK293 Progesterone Receptor (PR) Antagonism Beta-lactamase Follow-Up Assay, Ratio (AID 2283934)
Outline: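 PR-UAS-bla HEK293T cells, 3,000/well in 2% charcoal-stripped FBS, given compound plus 1nM R5020 agonist for 16 hr at 37C. Beta-lactamase FRET substrate 2 hours, ratio cleaved/uncleaved fluorescence; viability by CellTiter-Glo in same wells.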

[2] = TOX21_PR_BLA_Followup_Agonist_viability: Viability Assessment in the Tox21 HEK293 Progesterone Receptor (PR) Agonism Beta-lactamase Follow-Up Assay (AID 2283935);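 note: signal loss means lower viability so actives are cytotoxic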
Outline: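 PR-UAS-bla HEK293T cells in 2% charcoal-stripped FBS medium, plated 6 hr before compound addition, exposed 16 hr at 37C. Viability read by CellTiter-Glo ATP luminescence after 30 min at room temperature, in the same wells as the beta-lactamase readout.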

PGR (gene 5241) [3] = target: PGR (gene 5241) (UniProt P06401); experiment: TOX21_PR_LUC_Followup_Agonist: Tox21 HEK293 Progesterone Receptor (PR) Agonism Luciferase Follow-Up Assay (AID 2283937; active = hit-call score of the fitted dose curve at least 0.9, where 1 is the maximum; inactive = score below 0.9)
Outline: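 HEK293-PR-A-luc cells, conditioned 5 days in 10% charcoal-stripped FBS medium, seeded 3,000/well for 5 h, then compound-treated 16 h at 37C. ONE-Glo luminescence read after 30 min at room temperature; gain of signal versus DMSO.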

PGR (gene 5241) [4] = target: PGR (gene 5241) (UniProt P06401); experiment: TOX21_PR_LUC_Followup_Antagonist: Tox21 HEK293 Progesterone Receptor (PR) Antagonism Luciferase Follow-Up Assay (AID 2283938);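 note: curve fitted upward as signal gain over DMSO baseline despite antagonist label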
Outline: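 Luciferase reporter in HEK293-PR-A-luc cells: 16 h compound treatment at 37C, ONE-Glo luminescence detection, DMSO as negative control and baseline.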

[5] = TOX21_PR_LUC_Followup_Antagonist_viability: Viability Assessment in the Tox21 HEK293 Progesterone Receptor (PR) Antagonism Luciferase Follow-Up Assay (AID 2283940)
Outline: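 HEK293-PR-A-luc cells kept in charcoal-stripped FBS medium were plated 5 h before compound addition, then exposed 16 h at 37C; viability read as cellular ATP by luciferase luminescence, loss of signal indicating cytotoxicity.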

[6] = TOX21_PR_LUC_Followup_Agonist_viability: Viability Assessment in the Tox21 HEK293 Progesterone Receptor (PR) Agonism Luciferase Follow-Up Assay (AID 2283941);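 note: loss of signal means cytotoxicity so actives lower viability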
Outline: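 HEK293-PR-A-luc cells, kept in 10% charcoal-stripped FBS medium, were treated with compounds for 16 h at 37C. Viability read as cellular ATP by luciferase-coupled luminescence; loss of signal indicates cytotoxicity.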

THRA (gene 7067) = THRA (gene 7067) (UniProt P10827); experiment: TOX21_TRA_COA_Agonist_Followup_ratio: Tox21 Thyroid Hormone Receptor alpha Agonism through Coactivator Recruitment Follow-Up Assay, Ratio (AID 2283948; active = hit-call score of the fitted dose curve at least 0.9, where 1 is the maximum; inactive = score below 0.9)
Outline: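 Agonist-mode biochemical TR-FRET with TRα LBD and SRC-2 coactivator peptide; activity expressed as percent of T3 response over DMSO baseline.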

THRB (gene 7068) [7] = target: THRB (gene 7068) (UniProt P10828); experiment: TOX21_TRB_BLA_Agonist_Followup_ratio: Tox21 Thyroid Hormone Receptor beta Agonism Beta-lactamase (BLA) Follow-Up Assay, Ratio (AID 2283954)
Outline: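 Human TRβ LBD–GAL4 DBD fusion in GeneBLAzer UAS-bla HEK293T cells; 11 concentrations in triplicate, 18 h at 37°C/5% CO2, T3 as agonist control. CCF4-AM substrate 2 h at room temperature; 460:530 nm ratio fitted for gain of signal versus DMSO.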

[8] = TOX21_TRB_BLA_Agonist_Followup_viability: Viability Assessment in the Tox21 Thyroid Hormone Receptor beta Agonism Beta-lactamase (BLA) Follow-Up Assay (AID 2283956)
Outline: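 TRb-bla HEK293T cells (GAL4-DBD/human TRb LBD) in 2% charcoal-stripped FBS medium were exposed 18 h at 37C to 11 concentrations in triplicate. CellTiter-Glo ATP luminescence was read after 30 min at room temperature, with bidirectional fitting against DMSO.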

THRB (gene 7068) [9] = target: THRB (gene 7068) (UniProt P10828); experiment: TOX21_TRB_COA_Agonist_Followup_ratio: Tox21 Thyroid Hormone Receptor beta Agonism through Coactivator Recruitment Follow-Up Assay, Ratio (AID 2283963; active = hit-call score of the fitted dose curve at least 0.9, where 1 is the maximum; inactive = score below 0.9)
Outline: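 First, the GST-fused TRβ ligand-binding domain (5.0 nM) was incubated with test compound in 0.10% BSA. Next, fluorescein-tagged SRC-2 peptide (200 nM) and terbium anti-GST antibody (2 nM) were added. Finally, TR-FRET emission ratios were normalized against DMSO and T3 controls.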

[10] = target: Retinoic acid receptor RXR-alpha (Homo sapiens) (UniProt P19793); experiment: TOX21_TR_RXR_BLA_Agonist_Followup_ratio: Tox21 Thyroid Hormone Receptor beta Retinoid X Receptor alpha (RXRa) Agonism Beta-lactamase (BLA) Follow-Up Assay, Ratio (AID 2283968)
Outline: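 RXRa-UAS-bla HEK293T cells, 5 h attachment at 37C/5% CO2, then 11 concentrations in triplicate for 16 h; 9-cis retinoic acid positive control. FRET-B/GCCF4-AM substrate 2 h at room temperature; 460:530 nm ratio, fitted for gain versus DMSO.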

[11] = TOX21_TR_RXR_BLA_Agonist_Followup_viability: Viability Assessment in the Tox21 Thyroid Hormone Receptor beta Retinoid X Receptor alpha (RXRa) Agonism Beta-lactamase (BLA) Follow-Up Assay (AID 2283970)
Outline: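 RXRa-UAS-bla HEK293T cells, 2,500/well in phenol red-free DMEM with 2% charcoal-stripped FBS, dosed for 16 h at 37C. Viability measured by CellTiter-Glo ATP luminescence; fitted bidirectionally against DMSO baseline, loss of signal indicating cytotoxicity.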

[12] = target: Thyroid hormone receptor alpha (Rattus norvegicus) + Thyroid hormone receptor beta (Rattus norvegicus) (UniProt P18113+P63059); experiment: TOX21_TR_LUC_GH3_Agonist_Followup: Tox21 GH3 Thyroid Hormone Receptor Agonism Luciferase Follow-Up Assay (AID 2283939)
Outline: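 Rat GH3 cells (1,500/well) in serum-free assay medium, treated with 15-point series, 92 uM to 5 nM final, for 24 h at 37C. Luciferase via ONE-Glo luminescence; gain of signal fitted against DMSO, T3 positive control.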

[13] = TOX21_PR_BLA_Followup_Antagonist_viability: Viability Assessment in the Tox21 HEK293 Progesterone Receptor (PR) Antagonism Beta-lactamase Follow-Up Assay (AID 2283936);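 note: hits lower the luminescence signal meaning cytotoxicity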
Outline: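 PR-UAS-bla HEK293T cells (3,000/well, 2% charcoal-stripped FBS) given compound plus R5020 agonist, 16 h at 37C. CellTiter-Glo added after bla read, 30 min at room temperature; luminescence loss indicates cytotoxicity.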

[14] = CCTE_Harrill_HTTr_Viability_DMEM_6hr: (Pilot) CCTE's 6-hour Cell Viability Assessment for the High-Throughput Transcriptomics (HTTr) Platform, in MCF-7 cells cultured in DMEM + 10% fetal bovine serum, Harrill Lab (AID 2283973; active = hit-call score of the fitted dose curve at least 0.9, where 1 is the maximum; inactive = score below 0.9)
Outline: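 MCF-7 cells in DMEM + 10% FBS, eight-point dilution series, 6 h exposure. Membrane integrity by propidium iodide exclusion with high-content imaging; bidirectional fit versus DMSO.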

[15] = CCTE_Harrill_HTTr_Viability_DMEM_12hr: (Pilot) CCTE's 12-hour Cell Viability Assessment for the High-Throughput Transcriptomics (HTTr) Platform, in MCF-7 cells cultured in DMEM + 10% fetal bovine serum, Harrill Lab (AID 2283974; active = hit-call score of the fitted dose curve at least 0.9, where 1 is the maximum; inactive = score below 0.9)
Outline: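 MCF-7 cells in DMEM + 10% FBS exposed 12 h to an eight-point dilution series; membrane integrity scored by propidium iodide exclusion with high-content imaging, bidirectional fitting versus DMSO.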

[16] = CCTE_Harrill_HTTr_Viability_DMEM_24hr: (Pilot) CCTE's 24-hour Cell Viability Assessment for the High-Throughput Transcriptomics (HTTr) Platform, in MCF-7 cells cultured in DMEM + 10% fetal bovine serum, Harrill Lab (AID 2283975; active = hit-call score of the fitted dose curve at least 0.9, where 1 is the maximum; inactive = score below 0.9)
Outline: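 MCF-7 cells in DMEM with 10% FBS exposed for 24 hours to an eight-point dilution series. Membrane integrity by propidium iodide exclusion with high content imaging; bidirectional fit against DMSO.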

[17] = CCTE_Harrill_HTTr_Viability_PRF_DMEM_6hr: (Pilot) CCTE's 6-hour Cell Viability Assessment for the High-Throughput Transcriptomics (HTTr) Platform, in MCF-7 cells cultured phenol red-free DMEM + 10% charcoal-stripped fetal bovine serum, Harrill Lab (AID 2283976; active = hit-call score of the fitted dose curve at least 0.9, where 1 is the maximum; inactive = score below 0.9)
Outline: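 MCF-7 cells in phenol red-free DMEM with 10% charcoal-stripped FBS exposed 6 hours to an eight-point dilution series. Propidium iodide exclusion imaged; curves fitted bidirectionally against DMSO.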

[18] = CCTE_Harrill_HTTr_Viability_PRF_DMEM_12hr: (Pilot) CCTE's 12-hour Cell Viability Assessment for the High-Throughput Transcriptomics (HTTr) Platform, in MCF-7 cells cultured in phenol red-free DMEM + 10% charcoal-stripped fetal bovine serum, Harrill Lab (AID 2283977; active = hit-call score of the fitted dose curve at least 0.9, where 1 is the maximum; inactive = score below 0.9)
Outline: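 MCF-7 cells in phenol red-free DMEM with 10% charcoal-stripped FBS exposed 12 hours to an eight-point dilution series. Viability assessed by high-content imaging of propidium iodide exclusion; bidirectional fit versus DMSO.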

[19] = CCTE_Harrill_HTTr_Viability_PRF_DMEM_24hr: (Pilot) CCTE's 24-hour Cell Viability Assessment for the High-Throughput Transcriptomics (HTTr) Platform, in MCF-7 cells cultured in phenol red-free DMEM + 10% charcoal-stripped fetal bovine serum, Harrill Lab (AID 2283980; active = hit-call score of the fitted dose curve at least 0.9, where 1 is the maximum; inactive = score below 0.9)
Outline: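 MCF-7 cells in phenol red-free DMEM with 10% charcoal-stripped FBS, eight-point dilution series, 24 h exposure. Membrane integrity by propidium iodide exclusion with high content imaging; bidirectional fit vs DMSO.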

Measured: AC50

THRA (gene 7067), sequence (P10827 whole entry, looked up, the tested form may be a part): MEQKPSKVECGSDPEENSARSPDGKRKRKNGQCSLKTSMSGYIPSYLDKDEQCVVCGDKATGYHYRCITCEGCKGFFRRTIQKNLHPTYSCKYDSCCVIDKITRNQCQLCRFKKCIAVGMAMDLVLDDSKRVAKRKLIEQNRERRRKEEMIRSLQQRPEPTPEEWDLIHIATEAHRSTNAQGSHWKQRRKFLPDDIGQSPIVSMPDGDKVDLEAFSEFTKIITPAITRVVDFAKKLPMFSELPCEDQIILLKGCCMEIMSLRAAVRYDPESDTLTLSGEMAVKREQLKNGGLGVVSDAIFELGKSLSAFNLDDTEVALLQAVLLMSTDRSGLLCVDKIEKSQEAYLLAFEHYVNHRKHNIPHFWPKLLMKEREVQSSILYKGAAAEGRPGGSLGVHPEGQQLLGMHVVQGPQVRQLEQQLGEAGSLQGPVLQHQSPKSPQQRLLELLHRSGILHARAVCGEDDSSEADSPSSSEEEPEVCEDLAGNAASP
Retinoic acid receptor RXR-alpha (Homo sapiens), sequence (P19793 whole entry, looked up): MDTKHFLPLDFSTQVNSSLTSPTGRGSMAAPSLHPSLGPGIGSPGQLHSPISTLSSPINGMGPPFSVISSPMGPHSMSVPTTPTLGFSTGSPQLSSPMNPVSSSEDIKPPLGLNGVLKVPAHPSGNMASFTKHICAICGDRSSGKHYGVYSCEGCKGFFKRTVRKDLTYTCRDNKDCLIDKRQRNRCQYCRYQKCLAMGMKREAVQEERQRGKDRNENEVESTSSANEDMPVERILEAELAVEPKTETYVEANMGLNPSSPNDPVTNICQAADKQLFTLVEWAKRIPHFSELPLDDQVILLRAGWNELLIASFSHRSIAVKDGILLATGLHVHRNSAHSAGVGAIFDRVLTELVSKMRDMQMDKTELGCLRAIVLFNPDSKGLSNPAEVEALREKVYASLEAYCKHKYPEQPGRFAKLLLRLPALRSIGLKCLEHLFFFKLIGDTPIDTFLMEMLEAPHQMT
THRB (gene 7068), sequence (P10828 whole entry, looked up, the tested form may be a part): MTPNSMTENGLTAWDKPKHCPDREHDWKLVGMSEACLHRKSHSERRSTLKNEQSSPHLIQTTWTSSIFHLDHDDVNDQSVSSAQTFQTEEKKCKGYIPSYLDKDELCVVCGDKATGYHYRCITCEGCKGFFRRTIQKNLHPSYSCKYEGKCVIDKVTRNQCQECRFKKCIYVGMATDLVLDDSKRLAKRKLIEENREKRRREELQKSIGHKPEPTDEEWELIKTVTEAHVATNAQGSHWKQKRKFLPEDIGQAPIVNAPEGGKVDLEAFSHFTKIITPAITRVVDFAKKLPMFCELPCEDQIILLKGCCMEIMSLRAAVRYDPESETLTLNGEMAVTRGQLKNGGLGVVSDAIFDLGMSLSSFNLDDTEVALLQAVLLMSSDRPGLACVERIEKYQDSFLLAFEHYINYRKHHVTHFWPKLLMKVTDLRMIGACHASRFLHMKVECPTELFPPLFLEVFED
PGR (gene 5241), sequence (P06401 whole entry, looked up): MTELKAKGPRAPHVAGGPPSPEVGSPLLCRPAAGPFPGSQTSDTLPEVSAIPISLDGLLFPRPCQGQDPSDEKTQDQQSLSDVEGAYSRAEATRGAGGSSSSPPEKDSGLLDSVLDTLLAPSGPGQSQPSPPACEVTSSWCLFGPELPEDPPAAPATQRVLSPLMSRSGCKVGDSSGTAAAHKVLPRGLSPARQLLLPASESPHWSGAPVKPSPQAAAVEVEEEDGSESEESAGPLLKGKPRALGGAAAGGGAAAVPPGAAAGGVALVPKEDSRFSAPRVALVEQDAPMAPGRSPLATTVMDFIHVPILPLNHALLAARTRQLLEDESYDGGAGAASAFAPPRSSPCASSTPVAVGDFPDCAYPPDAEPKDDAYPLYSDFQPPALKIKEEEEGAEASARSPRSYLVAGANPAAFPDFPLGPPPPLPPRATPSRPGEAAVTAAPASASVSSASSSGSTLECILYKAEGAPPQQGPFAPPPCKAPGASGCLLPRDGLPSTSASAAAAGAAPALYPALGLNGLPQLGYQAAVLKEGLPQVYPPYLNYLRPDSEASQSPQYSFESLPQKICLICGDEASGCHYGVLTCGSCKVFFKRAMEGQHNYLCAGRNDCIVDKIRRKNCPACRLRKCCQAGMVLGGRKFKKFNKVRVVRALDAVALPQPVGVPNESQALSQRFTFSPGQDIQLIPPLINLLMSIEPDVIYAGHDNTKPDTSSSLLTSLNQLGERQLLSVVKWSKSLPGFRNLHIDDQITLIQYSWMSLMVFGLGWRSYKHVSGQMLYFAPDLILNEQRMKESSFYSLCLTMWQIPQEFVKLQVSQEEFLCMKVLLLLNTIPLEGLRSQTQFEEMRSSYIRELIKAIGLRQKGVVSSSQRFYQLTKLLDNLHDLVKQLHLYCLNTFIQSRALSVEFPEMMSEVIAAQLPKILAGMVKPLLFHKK
Thyroid hormone receptor alpha (Rattus norvegicus) + Thyroid hormone receptor beta (Rattus norvegicus), sequence (P63059 whole entry, looked up): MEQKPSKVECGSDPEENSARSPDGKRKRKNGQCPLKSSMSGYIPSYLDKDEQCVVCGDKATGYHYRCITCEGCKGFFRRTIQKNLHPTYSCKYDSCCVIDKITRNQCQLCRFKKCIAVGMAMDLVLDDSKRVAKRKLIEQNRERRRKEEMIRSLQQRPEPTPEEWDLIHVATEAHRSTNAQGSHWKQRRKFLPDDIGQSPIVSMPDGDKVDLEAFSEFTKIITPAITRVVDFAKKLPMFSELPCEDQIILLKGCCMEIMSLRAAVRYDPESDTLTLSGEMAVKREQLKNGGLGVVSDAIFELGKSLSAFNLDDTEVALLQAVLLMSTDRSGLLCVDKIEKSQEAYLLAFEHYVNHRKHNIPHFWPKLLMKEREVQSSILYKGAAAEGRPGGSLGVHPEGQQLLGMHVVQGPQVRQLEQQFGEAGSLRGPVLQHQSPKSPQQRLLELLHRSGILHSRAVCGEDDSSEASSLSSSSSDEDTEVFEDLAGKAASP
Thyroid hormone receptor alpha (Rattus norvegicus) + Thyroid hormone receptor beta (Rattus norvegicus), sequence (P18113 whole entry, looked up): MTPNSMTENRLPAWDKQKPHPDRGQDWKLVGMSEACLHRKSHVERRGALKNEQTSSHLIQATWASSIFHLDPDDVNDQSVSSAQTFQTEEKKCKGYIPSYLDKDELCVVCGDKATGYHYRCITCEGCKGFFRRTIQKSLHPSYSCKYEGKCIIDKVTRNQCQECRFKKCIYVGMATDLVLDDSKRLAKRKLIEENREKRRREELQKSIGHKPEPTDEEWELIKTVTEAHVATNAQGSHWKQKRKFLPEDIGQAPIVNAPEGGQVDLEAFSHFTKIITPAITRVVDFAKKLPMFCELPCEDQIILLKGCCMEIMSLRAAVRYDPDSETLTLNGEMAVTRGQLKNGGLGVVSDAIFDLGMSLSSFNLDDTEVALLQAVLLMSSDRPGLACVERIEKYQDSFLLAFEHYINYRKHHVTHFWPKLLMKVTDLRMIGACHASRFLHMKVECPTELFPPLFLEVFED

CC12CC1(C)C(=O)N(c1cc(Cl)cc(Cl)c1)C2=O (configuration not stated)
inactive: PGR (gene 5241) [1] | [2] | PGR (gene 5241) [3] | PGR (gene 5241) [4] | [5] | [6]

C=C(C)C(=O)[O][Sn]([CH2]CCC)([CH2]CCC)[CH2]CCC
active: THRB (gene 7068) [7] 68.3 µM | [8] 7.08 µM | [10] 0.116 µM | [11] 15.1 µM
inactive: THRA (gene 7067) | THRB (gene 7068) [9]

NNC(=S)NN
inactive: [12] | THRA (gene 7067) | THRB (gene 7068) [9] | [10] | [11]

CC(C)(c1ccccc1)c1ccc(O)c(C(C)(C)c2ccccc2)c1
inactive: THRA (gene 7067) | THRB (gene 7068) [7] | [8] | THRB (gene 7068) [9] | [11]

CC(C)C1CCC(Cc2ccc(Cl)cc2)C1(O)Cn1cncn1 (configuration not stated)
active: PGR (gene 5241) [1] 15.8 µM | [2] 75.5 µM | PGR (gene 5241) [4] 22 µM
inactive: [13] | [5] | [6]

Nc1ccc(-c2ccc(N)c(Cl)c2)cc1Cl
active: PGR (gene 5241) [1] 5.01 µM | PGR (gene 5241) [4] 6.09 µM
inactive: [2] | [13] | [5] | [6]

C[C@]12CC[C@H](O)CC1=CC[C@@H]1[C@@H]2CC[C@]2(C)C(=O)CC[C@@H]12
active: PGR (gene 5241) [1] 16.1 µM
inactive: [2] | [13] | PGR (gene 5241) [4] | [5] | [6]

CC1(C)CCC(Cc2ccc(Cl)cc2)C1(O)Cn1cncn1 (configuration not stated)
inactive: [2] | [13] | [5] | [6]
active: PGR (gene 5241) [1] 16.8 µM | PGR (gene 5241) [4] 21.6 µM

CC(C)(OO)c1ccccc1
inactive: THRA (gene 7067) | [8] | THRB (gene 7068) [9] | [10] | [11]

Clc1ccc(C2(Cn3cncn3)CC(Br)CO2)c(Cl)c1 (configuration not stated)
inactive: [2] | [13] | [5] | [6]
active: PGR (gene 5241) [1] 37.7 µM | PGR (gene 5241) [4] 46.1 µM

Oc1ccc(-c2ccccc2)cc1
active: PGR (gene 5241) [1] 29.5 µM | PGR (gene 5241) [4] 33 µM
inactive: [2] | [13] | [5]

C[C@@H]1C[C@@H]([C@H](O)CC2CC(=O)NC(=O)C2)C(=O)[C@@H](C)C1
active: [16] 7.82 µM | [19] 9.42 µM
inactive: [14] | [15] | [17] | [18]

O=C1C2(Cl)C3(Cl)C4(Cl)C(Cl)(Cl)C5(Cl)C3(Cl)C1(Cl)C5(Cl)C24Cl (configuration not stated)
active: PGR (gene 5241) [1] 63 µM | [2] 66.2 µM | PGR (gene 5241) [4] 33.8 µM
inactive: [13] | PGR (gene 5241) [3] | [5] | [6]

C[C@]12CCC(=O)C[C@@H]1CC[C@@H]1[C@@H]2CC[C@]2(C)[C@@H](O)CC[C@@H]12
inactive: PGR (gene 5241) [1] | [2] | [13] | [5] | [6]

C[C@H]1CCCC(=O)CCC/C=C/c2cc(O)cc(O)c2C(=O)O1
active: PGR (gene 5241) [1] 14.4 µM
inactive: [2] | [13] | PGR (gene 5241) [3] | PGR (gene 5241) [4] | [5] | [6]
